Screening results (PubChem BioAssay)
Mtb betalactam – beta-lactam sensitization of Mtb H37Rv; M. tuberculosis H37Rv growth with meropenem, percent inhibition; inhibition, % at 25 µM; 330,000 tested, 0.27% active; AID 434955;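 also: growth measured after seven days incubation then overnight dye step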
GDH-TPI counter – GDH-TPI coupled enzyme inhibition counter-screen; GDH-TPI coupled enzyme counterscreen, NADH absorbance; inhibition, % at 4.8 µM; 360,000 tested, 1.2% active; AID 588335; in the data active = inhibition above about 30%
RecA splice inh – blocks M. tuberculosis RecA intein splicing; P9WHJ3; cell-free RecA intein splicing, fluorescence; inhibition, % (concentration not given with the values); 290,000 tested, 0.75% active; in the data active = inhibition above about 30%
Rv3671c protease – Rv3671c (M. tuberculosis) protease inhibition; AID 2606; inhibition, % at 5.96 µM; P9WHR9; 320,000 tested, 0.048% active; in the data active = inhibition above about 38%;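 also: extracellular domain of Rv3671c used as enzyme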
Mtb FBA inh – inhibitors of M. tuberculosis fructose-bisphosphate aldolase | P9WQA3 | purified M. tuberculosis FBA, fluorescence read-out | inhibition, % at 1 µM | 360,000 tested, 2.3% active; in the data active = inhibition above about 27%
Target sequence (P9WQA3 whole entry, looked up): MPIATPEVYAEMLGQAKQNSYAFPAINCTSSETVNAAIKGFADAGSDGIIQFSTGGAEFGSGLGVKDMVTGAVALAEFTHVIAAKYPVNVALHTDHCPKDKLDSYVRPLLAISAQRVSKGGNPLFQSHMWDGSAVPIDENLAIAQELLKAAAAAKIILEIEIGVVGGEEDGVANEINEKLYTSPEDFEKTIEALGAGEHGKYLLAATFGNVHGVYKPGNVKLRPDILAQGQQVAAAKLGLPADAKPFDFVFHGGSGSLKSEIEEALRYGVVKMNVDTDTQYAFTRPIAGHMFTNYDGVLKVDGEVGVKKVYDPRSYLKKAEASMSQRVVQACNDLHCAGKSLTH
UGM FP inh – inhibitors of M. tuberculosis UDP-galactopyranose mutase; P9WIQ1; purified UGM, fluorescence polarization probe displacement; inhibition, % at 10 µM; 320,000 tested, 0.06% active; in the data active = inhibition above about 10%, passing the limit was not always enough
GFP chromo cs – counter-screen GFP chromophore formation inhibition; EC50, µM; AID 434968; cell-free GFP chromophore formation, fluorescence; 2,100 tested, 83% active; shares compounds with RecA splice inh
Numbers stand for hits; 0 = inactive; ? = inconclusive; - = no result given. Shown are actives, neighbours in structure and some others; about 4% of the full set was active somewhere. Unless noted, no rule for the calls is given here.

SMILES	Mtb betalactam	GDH-TPI counter	RecA splice inh	Rv3671c protease	Mtb FBA inh	UGM FP inh	GFP chromo cs
Cc1cc(NC(=O)C(Cl)Cl)cc2c1OCO2	-	0	-	-	0	-	-
O=C(NCc1ccc(Cl)cc1)c1ccc(-c2ccc(F)c(F)c2)c2ccoc12	-	0	-	-	0	-	-
COc1cccc(C(c2c(C)[nH]n(-c3ccccc3)c2=O)c2c(C)[nH]n(-c3ccccc3)c2=O)c1OC	0	0	93.7	0	0	0	1.77
CSc1nc(=S)n(-c2ccc([N+](=O)[O-])cc2)c(C)c1C(C)=O	0	0	34.8	0	0	0	0
Cc1nc2ccc(S(=O)(=O)CCC(=O)NCc3ccc(Cl)cc3)cc2s1	-	0	-	-	0	-	-
O=C(O)c1ccc(S(=O)(=O)/N=C2\C=C(Nc3ccccc3F)C(=O)c3ccccc32)cc1	0	0	94	0	0	0	0.17
O=c1c2c(nc3c(-c4ccc(Cl)cc4)c[nH]n13)CCCC2	0	0	0	0	0	0	-
CCc1cccc(NC(=O)CSCc2cc(=O)[nH][nH]2)c1	0	0	81	0	0	0	12
CCOc1ccc(NC(=O)Cn2cc(C(=O)c3ccco3)c3ccccc32)cc1	0	0	-	0	0	0	-
CCOc1ccc(-c2[nH]nc3c2C(c2cccnc2)C(C#N)=C(N)O3)cc1 (stereo unspecified)	0	0	-	0	0	0	-
COc1cc(C)ccc1Oc1ccc([N+](=O)[O-])cc1	-	0	-	-	0	-	-
CCOc1ccc(NC(=O)CN(C)C(=O)c2cc([N+](=O)[O-])ccc2Sc2ccccc2)cc1OCC	-	0	-	-	0	-	-
CCCCc1nc(C(N)=O)c2[nH]c(=O)n(-c3ccc(OC)cc3OC)c2n1	?	0	0	0	0	0	-
Cc1ccc(S(=O)(=O)NCC(=O)N(CC2CCCO2)C(C(=O)NC2CCCCC2)C(C)C)cc1 (stereo unspecified)	0	0	0	0	0	0	-
CC1=NN(c2ccc(C)cc2C)C(=O)C1C(c1cccc(O)c1)C1C(=O)N(c2ccc(C)cc2C)N=C1C (stereo unspecified)	0	0	97	0	0	0	1.4
COc1ccc(-c2nc(-c3ccccc3)[nH]c(=O)c2C#N)cc1	0	0	0	0	0	0	-
CC(C)c1[nH]nc2c1C(c1cccs1)C(C#N)=C(N)O2 (stereo unspecified)	0	0	62	0	0	0	28
O=C(O)COc1ccccc1/C=N/NC(=O)CNC(=O)c1ccc(F)cc1	0	0	0	0	0	0	-
O=C1C(Cl)=C(NCc2cccnc2)C(=O)c2ccccc21	0	0	76	0	0	0	9.4
COc1cc(/C=N/Nc2ccc(Cl)c(C(=O)O)c2)ccc1OC(=O)c1ccco1	0	0	0	0	0	0	-
Cn1cnnc1SCc1ccc(C(=O)N/N=C(/CCC(=O)O)c2ccc(C(C)(C)C)cc2)cc1	-	0	-	-	0	-	-
CCN(c1cccc(C)c1)S(=O)(=O)c1c(C)[nH]c(C)c1C(=O)N1CCCCC1	0	0	0	0	0	0	-
Cc1cccc(C)c1NC(=O)c1nc(S(=O)(=O)Cc2ccccc2)ncc1Cl	0	0	36	0	0	0	17
Cn1c(CC(=O)Nc2ccccc2)cc2ccccc21	0	0	0	0	0	0	-
Cn1cc(S(=O)(=O)N2CCCC2)cc1C(=O)NCCc1ccccc1	0	0	0	0	0	0	-
SMILES	Mtb betalactam	GDH-TPI counter	RecA splice inh	Rv3671c protease	Mtb FBA inh	UGM FP inh	GFP chromo cs
O=C(OCc1ccccc1Cl)c1cccnc1Cl	0	0	0	0	0	0	-
O=C(Nc1cccnc1)c1ccc(COc2cc(Cl)ccc2Cl)o1	0	0	0	0	0	0	-
CCOC(=O)N1CCC2(CC1)C(C#N)=C(N)Oc1n[nH]c(C)c12	0	0	80	0	0	0	13
Cc1ccc(NC(=O)CSc2ncc(-c3ccccc3)n2C(=O)c2ccccc2)cc1	0	0	54	0	0	0	1.2
CC1=NN(c2ccc(N)cc2)C(=O)C1	0	0	74	0	0	0	2.9
Cc1cc(OCc2ccc([N+](=O)[O-])cc2)c2c3c(c(=O)oc2c1)CCCC3	0	0	0	0	0	-	-
Cc1cc(C(=O)c2ccccc2)c(NC(=O)CCl)s1	0	0	58	0	0	0	17
Cc1ccc(Sc2c(C)[nH]n(C(C)(C)C)c2=O)cc1	0	0	50.1	0	0	0	39.7
CCCN(S(=O)(=O)c1ccccc1F)S(=O)(=O)c1ccccc1Br	0	0	0	0	0	0	-
O=C(N/N=C/c1ccc(OC(=O)c2ccco2)cc1)c1ccc[n+]([O-])c1	0	36	32	0	0	0	0
